Wnt bcat act – Wnt/beta-catenin pathway activation; Wnt/beta-catenin reporter cell assay, activator, plate reader; activation, % at 9.35 µM; 300,000 compounds, 1.2% hits; AID 743398; in the data active = activation above about 30%, passing the limit was not always enough; inconclusive = no clear call, values can overlap the other calls
A3A deaminase – blocks human APOBEC3A ssDNA deamination | P31941 | recombinant A3A, FAM/TAMRA ssDNA deamination fluorescence | inhibition, % at 20 µM | 330,000 compounds, 0.41% hits | AID 493011;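 active = at least 40% inhibition at 20 µM here, with at most 30% in a related deaminase screen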
Target sequence (P31941 whole entry, looked up): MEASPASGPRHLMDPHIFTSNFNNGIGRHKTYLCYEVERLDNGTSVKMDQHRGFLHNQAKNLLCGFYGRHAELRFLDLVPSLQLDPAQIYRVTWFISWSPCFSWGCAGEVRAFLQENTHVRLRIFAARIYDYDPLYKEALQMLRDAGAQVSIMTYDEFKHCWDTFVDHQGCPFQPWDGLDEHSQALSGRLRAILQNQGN
APOBEC3G inh – blocks human APOBEC3G single-stranded DNA deamination; inhibition, % at 20 µM; Q9HC16; 330,000 compounds, 0.28% hits; recombinant A3G, ssDNA deamination FAM/TAMRA fluorescence;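 active = inhibition of at least 40% at 20 µM, with no more than 30% in the related APOBEC3A deaminase screen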
Target sequence (Q9HC16 whole entry, looked up): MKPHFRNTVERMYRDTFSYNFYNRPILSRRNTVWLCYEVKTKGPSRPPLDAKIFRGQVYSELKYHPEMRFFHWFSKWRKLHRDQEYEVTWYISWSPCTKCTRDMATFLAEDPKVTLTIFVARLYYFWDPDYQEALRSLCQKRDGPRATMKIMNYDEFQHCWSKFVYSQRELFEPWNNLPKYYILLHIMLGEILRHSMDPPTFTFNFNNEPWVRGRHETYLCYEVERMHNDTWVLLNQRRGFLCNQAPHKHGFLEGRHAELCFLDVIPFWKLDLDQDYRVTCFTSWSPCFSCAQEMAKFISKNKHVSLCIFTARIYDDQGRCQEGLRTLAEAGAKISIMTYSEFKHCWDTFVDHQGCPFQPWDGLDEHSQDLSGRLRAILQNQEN
PHOSPHO1 inh – PHOSPHO1 (human) inhibition | recombinant PHOSPHO1, absorbance phosphatase assay | inhibition, % at 13.3 µM | 290,000 compounds, 1.1% hits | AID 1565; in the data active = inhibition above about 60%
MITF TRPM1 HTS – activators of MITF-driven TRPM1 promoter activity in SK-MEL-5 cells | SK-MEL-5 TRPM1-promoter luciferase, 24 h; % of positive control, neutral wells = 0 | activation, % at 12.5 µM | 300,000 compounds, 0.75% hits | AID 588334;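 active = mean activation of at least 80% with every replicate also reaching 80%; inconclusive = mean reaches 80% but some replicate falls short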
esBAF inh – inhibitors of esBAF chromatin remodeling in mouse ES cells; Bmi1-luciferase knock-in reporter, 24 h; 100% = twice the neutral-well signal; reporter increase, % at 12.5 µM; AID 602393; 350,000 compounds, 2% hits; in the data active = activation above about 40%; inconclusive = no clear call, values can overlap the other calls;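 note: a rise in the Bmi1 reporter signal indicates esBAF inhibition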
A number is an active result; - = inactive; ? = inconclusive; . = no result shown. An excerpt weighted towards active compounds, which were near 3.6% of everything screened.

SMILES	Wnt bcat act	A3A deaminase	APOBEC3G inh	PHOSPHO1 inh	MITF TRPM1 HTS	esBAF inh
O=C(C[C@@H]1CC[C@@H](NC(=O)NC2CCCCC2)[C@H](CO)O1)NCc1ccc(Cl)cc1	.	.	.	.	.	-
CCOc1cc(/C=C2/COc3ccccc3C2=O)ccc1OCC(=O)N(C)C	-	.	.	-	-	.
O=C(CCN1CCC(c2ccccc2)C1)c1cccs1 (stereo not given)	-	-	-	-	-	.
O=C(C[C@H]1CC[C@H](NC(=O)C2CC2)[C@@H](CO)O1)NC1CCC1	.	.	.	.	.	-
Cc1ccc2cc(CCNC(=O)c3cccs3)c(=O)[nH]c2c1C	-	-	-	-	.	59.0
CCCCNC(=O)c1onc(CSc2ccc(OC)cc2)c1C(=O)O	-	-	-	97.7	-	-
Cc1nc2scc(-c3ccccc3)c2c(=O)n1N	-	-	-	-	-	-
O=C(CNCCc1ccc(Cl)cc1Cl)NCc1ccco1	-	-	-	62.9	-	.
Cc1ccc(-c2nnc(-c3ccccc3)o2)cc1	.	-	-	-	-	.
Cc1nc(Nc2nc3ccccc3o2)nc(C)c1C	-	-	-	-	-	.
COc1ccc(NC(=O)N(C)C[C@@H]2OCCCC[C@@H](C)Oc3ccc(N(C)C)cc3C(=O)N([C@H](C)CO)C[C@H]2C)cc1	.	.	.	.	.	-
COc1ccc(CN(C)C[C@@H]2Oc3c(NC(=O)Nc4ccc(OC)cc4)cccc3C(=O)N([C@H](C)CO)C[C@@H]2C)cc1	.	.	.	.	.	-
CC(=O)Oc1ccc(C(=O)Nc2ccc(C3(C#N)CCCC3)cc2)cc1	-	-	-	-	.	51
O=C(Nc1cccc(Cl)c1)c1csc(COCCO)n1	-	.	.	.	.	47.3
O=C(Nc1ccccc1Cl)c1ccc(-c2ccccn2)s1	-	-	-	-	?	82
Cc1nc(C)c(-c2ccc(SCC(=O)Nc3ccccc3)nn2)s1	-	-	-	-	-	-
N=C1/C(=C/c2ccc(OCc3ccccc3F)cc2)C(=O)N=C2SC(CC(=O)N3CCOCC3)=NN12	-	-	-	-	-	-
C[C@H]1CN([C@@H](C)CO)C(=O)c2cccc(NS(=O)(=O)c3ccccc3)c2O[C@@H]1CN(C)C(=O)Nc1ccc2c(c1)OCO2	.	.	.	.	.	56.5
O=C(C[C@H]1CC[C@H]2[C@@H](COC[C@H](O)CN2Cc2ccccc2)O1)NCCc1ccccc1	.	.	.	.	.	-
C#CCN1C(=O)S/C(=C/C=C/c2ccc(N(C)C)cc2)C1=O	45	.	.	-	-	79
O=C(NNC(=S)Nc1ccccc1Cl)c1ccccc1	-	-	-	-	93	71
O=C(CSc1nnc(-c2cnccn2)n1Cc1ccco1)c1ccc2ccccc2c1	.	-	-	85.5	-	.
O=C(COC(=O)c1cc2ccccc2oc1=O)Nc1ccc(F)cc1F	47.1	-	-	-	-	46.1
COc1ccc(C2C(C(=O)c3ccc(C)o3)=C(O)C(=O)N2c2cc(C)on2)cc1OC (stereo not given)	.	-	-	60	-	-
CCC1CC2(C)NC(=O)c3c(sc4c3CC(C)(C)OC4)N2C1=O (stereo not given)	.	-	-	84	-	.
SMILES	Wnt bcat act	A3A deaminase	APOBEC3G inh	PHOSPHO1 inh	MITF TRPM1 HTS	esBAF inh
Cc1cc(C(F)(F)F)nn1Cc1n[nH]c(=S)n1-c1ccc(F)cc1	.	-	-	-	-	.
O=C(Nc1ccc(F)cc1)N[C@H]1CC[C@@H](CCNC(=O)c2cc(Cl)cc(Cl)c2)O[C@H]1CO	.	.	.	.	.	-
Cc1ccc(S(=O)(=O)Nc2ccc3c(c2)C(=O)N([C@@H](C)CO)C[C@H](C)[C@H](CN(C)C(=O)C2CCCCC2)OCCCC[C@@H](C)O3)cc1	.	.	.	.	.	-
O=C(CSc1nnc(-c2ccccc2)n1Cc1ccco1)NCc1ccc2c(c1)OCO2	.	-	-	60.0	-	.
CC(=O)c1cccc(OCc2cc(C(=O)N3CCC(N4CCCCC4)CC3)no2)c1	-	-	-	64	-	-
CCCOc1ccc(C(=O)NCC2OCCc3ccccc32)cc1OC (stereo not given)	.	-	-	-	-	.
COc1ccccc1NC(=O)c1sc2nc(N3CCOCC3)c3c(c2c1N)CCCC3	-	-	-	-	-	-
Cc1ccc(CN2CN(S(=O)(=O)c3cccs3)c3nc4ccccc4nc32)cc1	.	-	-	-	-	70
Cc1cc(C)c2c(c1)-c1c(ssc1=S)C(C)(C)N2C(=O)CSc1nncn1C	.	-	-	62	-	-
S=C(NCc1ccco1)Nc1cccc(Cl)c1	-	-	-	-	-	.
CC(C)c1cc(=O)oc2c3c4c(cc12)CCCN4CCC3	-	-	-	90	-	-
O=C(C[C@H]1C[C@@H]2c3cc(NC(=O)Nc4ccccc4)ccc3O[C@@H]2[C@H](CO)O1)NC1CCCCC1	.	.	.	.	.	-
CCOc1ccc(C(=O)N(CC)CC(=O)Nc2ccc3c(c2)OCCO3)cc1OCC	-	-	-	.	-	-
CCC(=O)N1[C@@H]2Cn3c(ccc(-c4ccccc4F)c3=O)[C@H]1[C@@H](C(=O)NC1CCCC1)[C@@H]2CO	.	.	.	.	.	-
COC(=O)c1ccc(/C=C(\C#N)c2ccccn2)cc1	-	-	-	-	107.4	101.7
Cc1cccc(OCCCC(=O)Nc2nccs2)c1C	-	-	-	-	-	-
Brc1ccc(-c2cn3ccccc3n2)cc1	49.1	-	-	-	-	-
Cc1cccc(C#CC2=CC(=O)CC(C)(C)C2)c1	-	.	.	.	.	-
